# The panel holds about 83,000 compounds, 20% with a hit somewhere; the sample as a whole holds those more often.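 96-well plates, one dose, 48 hours. Percent growth reported; active if below 10.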 Values without a mark were called inactive. Activity calls are given as the source filed them.
# How the values were obtained:
# Assay in all cases: NCI-60 one-dose screen, 48 h (100 = growth as untreated, 0 = no growth, -100 = all killed)
# Conditions in all cases: 10 µM
# HT29 colon = system: HT29 colon
# SNB-75 CNS = system: SNB-75 CNS
# SNB-19 CNS = system: SNB-19 CNS
# U251 CNS = system: U251 CNS
# PC-3 prostate = system: PC-3 prostate
# SK-MEL-5 melanoma = system: SK-MEL-5 melanoma
# UACC-62 melanoma = system: UACC-62 melanoma
# LOX IMVI melanoma = system: LOX IMVI melanoma
# SK-MEL-28 melanoma = system: SK-MEL-28 melanoma
# SK-MEL-2 melanoma = system: SK-MEL-2 melanoma
# SN12C renal = system: SN12C renal
# UO-31 renal = system: UO-31 renal
# TK-10 renal = system: TK-10 renal
# ACHN renal = system: ACHN renal
# CAKI-1 renal = system: CAKI-1 renal
# A498 renal = system: A498 renal
# CCRF-CEM leukemia = system: CCRF-CEM leukemia
# MOLT-4 leukemia = system: MOLT-4 leukemia
# EKVX NSCLC = system: EKVX NSCLC
SMILES,growth (HT29 colon),growth (SNB-75 CNS),growth (SNB-19 CNS),growth (U251 CNS),growth (PC-3 prostate),growth (SK-MEL-5 melanoma),growth (UACC-62 melanoma),growth (LOX IMVI melanoma),growth (SK-MEL-28 melanoma),growth (SK-MEL-2 melanoma),growth (SN12C renal),growth (UO-31 renal),growth (TK-10 renal),growth (ACHN renal),growth (CAKI-1 renal),growth (A498 renal),growth (CCRF-CEM leukemia),growth (MOLT-4 leukemia),growth (EKVX NSCLC)
COc1cc(C)c2sc3ccccc3c(=O)c2c1NCCN(C)C,16.3%,50.5%,65.2%,44.8%,53.4%,36.9%,-90.3% (active),26.4%,54.1%,121%,54.2%,32%,61.9%,38.4%,39.7%,55%,22.6%,1.59% (active),–
O=C(Nc1ccc(Oc2ccc(Nc3nc4ccccc4s3)cc2)cc1)Nc1ccc(Cl)c(Cl)c1,31.7%,44.1%,27.1%,29.5%,23.4%,34.3%,21.1%,26.2%,45.9%,50.7%,24.9%,25.8%,54.1%,20.3%,37.6%,33.4%,24.5%,9.65% (active),–
O=C(Nc1ccc(OS(=O)(=O)Cc2ccccc2)cc1)C12CC3CC(CC(C3)C1)C2,9.75% (active),114%,91.4%,67.7%,55.6%,63.3%,81.6%,68%,103%,102%,88.3%,78.4%,–,99.8%,84.2%,83.1%,85.2%,41.5%,–
CC(=O)Nc1ccc2c(c1)C(N1CC3CCC(CC3)C1)c1ccccc1-2 (centres undefined),75.1%,88.6%,107%,77.7%,34.8%,49.3%,60.5%,93.3%,108%,96.7%,86.8%,66.7%,113%,93%,70.9%,78.5%,74.5%,63.5%,88.5%
O=C1/C(=C/c2ccc(O)cc2)CSc2ccc(Cl)cc21,–,93.8%,88.4%,74.8%,58.9%,80.9%,71.8%,49.3%,107%,97.8%,81.5%,73.1%,103%,88.9%,79.9%,99.5%,–,22.3%,–
[O-]c1c[n+](-c2ccc(Cl)cc2)no1,118%,90.4%,95.9%,102%,91.4%,–,91.5%,98%,109%,102%,92.9%,84.8%,116%,106%,108%,98.7%,111%,102%,103%
COc1ccc(C2=NNC(c3sc(Cl)nc3Cl)C2)cc1 (centres undefined),85.9%,101%,95.6%,93.7%,89.6%,54.6%,96%,9.86% (active),98.9%,62.8%,22.4%,85.3%,–,105%,97.4%,102%,17.7%,7.63% (active),–
CCCCCCCCCCCC(=O)NCCCN(C)C,65.5%,75.2%,102%,75%,75.5%,105%,101%,69%,91.9%,92.2%,86.6%,85%,96%,99.9%,83.4%,72.2%,65%,88.9%,–
CCC1(C)OC(=O)NC1=O (centres undefined),99.9%,100%,108%,99%,79.3%,98.2%,103%,94.3%,108%,106%,–,88.6%,99.3%,102%,97.8%,125%,83.1%,112%,101%
CCCCCCN=C(N)CCCCCCCCCCC(N)=NCCCCCC,14%,23.8%,18.4%,14.8%,23.8%,20%,40.9%,37.2%,55.8%,38.3%,–,78.6%,55.6%,48.5%,55.9%,37%,29.5%,38.2%,34.6%
COc1ccc(C2C=C(c3ccc(Cl)cc3)N=C3SC=CN32)c(Br)c1 (centres undefined),65.2%,63.6%,66.9%,70.2%,45.2%,88.6%,75.2%,–,63.5%,85.3%,67.6%,84.3%,83.5%,67.7%,54.1%,89.7%,71.7%,53.1%,–
CCc1ccc(Nc2cc(C)nc3nc(C)nn23)cc1,-76.3% (active),29.6%,15.4%,-98.9% (active),1.4% (active),-97.8% (active),-99.1% (active),-98.2% (active),-98% (active),14.5%,26.2%,13.4%,-6.1% (active),-2.86% (active),0.395% (active),34.7%,-10.6% (active),-20.7% (active),–
N=C(N)c1ccc(-c2ccc(-c3ccccc3)s2)s1,-70.1% (active),-6.07% (active),10%,-74.6% (active),-26% (active),14.5%,-84.9% (active),-69.2% (active),-95.9% (active),-77.7% (active),-74.9% (active),-74.1% (active),-61.7% (active),-82.6% (active),-59.4% (active),32.1%,-49.4% (active),-55.9% (active),–
CC1(C)CC(=O)c2c(nc3ccc(Cl)cc3c2-c2ccccc2)C1,98.6%,95.7%,90%,102%,48.7%,73%,75.3%,93.4%,174%,81.2%,92.5%,66%,118%,93.9%,85.5%,115%,49.5%,68.2%,95.9%
CCCCCCCCCCSC(=N)N (tested in a mixture with another compound),3.13% (active),91.2%,75.8%,31.6%,65.5%,80.5%,9.19% (active),48.9%,72.1%,81.2%,–,64.4%,–,81.1%,87.9%,80.1%,56.2%,43.9%,74.8%
COc1cc(-c2nc3ccc(C)cc3[nH]2)ccc1OCc1nnc(-c2ccc(CC(C)C)cc2)o1,73.3%,83.9%,94.6%,75.6%,88.1%,–,90.3%,103%,87.8%,97.3%,92%,77.8%,119%,107%,95.1%,81.8%,80.3%,82.4%,–
COc1cc(CSc2nc3ccc(C)cc3c(=O)n2Cc2ccccc2)cc(OC)c1OC,10.5%,-4.08% (active),58.1%,33.1%,45.9%,17.8%,21.4%,39.8%,52%,1.08% (active),40%,32.1%,52.7%,46.7%,28.8%,7.01% (active),23.6%,30.8%,–

SMILES,growth (HT29 colon),growth (SNB-75 CNS),growth (SNB-19 CNS),growth (U251 CNS),growth (PC-3 prostate),growth (SK-MEL-5 melanoma),growth (UACC-62 melanoma),growth (LOX IMVI melanoma),growth (SK-MEL-28 melanoma),growth (SK-MEL-2 melanoma),growth (SN12C renal),growth (UO-31 renal),growth (TK-10 renal),growth (ACHN renal),growth (CAKI-1 renal),growth (A498 renal),growth (CCRF-CEM leukemia),growth (MOLT-4 leukemia),growth (EKVX NSCLC)
CCCCCCCCCCCCc1ccc(C(=O)/C=C/C(=O)O)cc1,27.8%,74.5%,94.4%,80.1%,–,92.1%,-16.8% (active),-62.4% (active),26.4%,93.1%,–,85.3%,68.7%,55.9%,91.1%,81.7%,-17.6% (active),-15.1% (active),99.9%
N#CN1CC[C@H](C(=O)Nc2ncc(-c3ccncc3)s2)C1,-39.9% (active),-37.5% (active),9.6% (active),1.7% (active),5.04% (active),-17.1% (active),-26.9% (active),2.09% (active),5.92% (active),-36.1% (active),–,8.4% (active),-24.9% (active),6.59% (active),10%,-49.4% (active),7.15% (active),-20.4% (active),1.46% (active)
CC(C)OCc1cc(CN2CCN(c3cccc(Cl)c3)CC2)c(O)c2ncccc12,-17.1% (active),-25.3% (active),19.6%,-37.8% (active),-0.0543% (active),-85.2% (active),-61.2% (active),-73.3% (active),-2.34% (active),-59.1% (active),-4.06% (active),-6.8% (active),5.04% (active),10.1%,-49.9% (active),-62.7% (active),–,-48.6% (active),–
COc1ccc(CSc2nc3cc(OC)c(OC)cc3c(=O)n2-c2ccc(OC)cc2OC)cc1,88%,90.3%,79.6%,85.9%,55.6%,80.5%,80.2%,83.4%,102%,91.5%,90.1%,55.4%,–,94%,68.7%,58.6%,92.7%,79.4%,–
N#Cc1c2c([nH]c(=O)c1C(N)=O)CCCCC2,105%,104%,99%,98.3%,103%,95.8%,88.3%,101%,106%,98.7%,–,85.2%,95.4%,104%,99.3%,89.8%,95%,117%,104%
c1ccc(CC(NCCNC(Cc2ccccc2)c2ccccc2)c2ccccc2)cc1 (centres undefined),-27.7% (active),63.3%,44.4%,13%,24.2%,-52.3% (active),16%,-87.9% (active),50.2%,69.8%,–,27.3%,61.1%,20.6%,7.43% (active),61.8%,10.1%,-13.2% (active),23%
CC(=O)Nc1nc(C)c(C(=O)N/N=C/c2cccn2C)s1,101%,109%,117%,103%,94.9%,98.4%,87.7%,98.4%,105%,43.6%,94.5%,93.7%,–,107%,111%,89.6%,98.8%,100%,103%
Cc1[nH]nc2c(=S)[nH]c(=O)[nH]c12,108%,89.7%,101%,100%,97.1%,94.4%,88.5%,99.9%,102%,109%,105%,93.4%,108%,104%,101%,100%,97.8%,105%,–
CCCCCCCC/C=C/CCCCCCCCC1=NCCN1CCO,19.7%,57.3%,92.8%,54.1%,46.2%,85.6%,90.5%,-7.51% (active),90.5%,95.1%,64.1%,38.5%,124%,58.7%,80.5%,84.7%,19.7%,34.3%,–
C#CCn1c(-c2cccc(OCCCCl)c2)nc2c1c(=O)n(C)c(=O)n2C,102%,89%,97%,90.7%,26%,61.4%,46.2%,93.8%,95.7%,81%,84.5%,50.5%,101%,76.6%,69.2%,83.6%,13%,2.33% (active),–
COc1ccc(-c2[nH]ncc2/C=C/c2cc(C(F)(F)F)[nH]c(=O)n2)cc1,99.1%,88%,91%,88.5%,98.7%,93.7%,102%,87.4%,114%,82.9%,96.2%,87.1%,94.8%,92.6%,102%,89.3%,73%,86%,–
Cc1cc(=O)oc2cc(OCc3cn(CC(O)CO)nn3)ccc12 (centres undefined),115%,132%,105%,100%,110%,25.5%,97.4%,103%,128%,115%,102%,–,105%,105%,109%,-3.54% (active),92.5%,98.6%,97%
COc1ccc(S(=O)(=O)Nc2cc(/C=C\c3cc(OC)c(OC)c(OC)c3)ccc2OC)cc1,-13.4% (active),-2.76% (active),55.1%,0.353% (active),-2.4% (active),-20.1% (active),27.8%,19.3%,48.8%,5.84% (active),15.6%,24.6%,39.6%,18.7%,26%,-19.2% (active),15.4%,8.46% (active),–
COc1cccc(-c2nnc(COc3ccc(-c4nc5ccc(C)cc5[nH]4)cc3OC)o2)c1,21.4%,56.6%,69.6%,23%,57.7%,70.4%,79.9%,78.4%,65.2%,98.8%,72.6%,88.2%,102%,25.9%,94.4%,71.3%,2.49% (active),25.6%,–
CC(C)C(C)C(N)C(=O)O (centres undefined),107%,95.2%,115%,103%,98.2%,102%,113%,–,108%,101%,106%,85.6%,95.4%,99%,99%,109%,95.1%,93%,–
Nc1nc2c(ncn2C2OC3COP(=O)(O)OC4C(COP(=O)(O)OC2C3O)OC(n2cnc3c(N)ncnc32)C4O)c(=O)[nH]1 (centres undefined),97.4%,104%,93.5%,110%,108%,–,103%,90.2%,113%,115%,106%,104%,112%,105%,100%,5.1% (active),97.8%,92.8%,–

# Source: PubChem BioAssay (NCI)
